Measurements as given in article PMC5540273 (PLoS ONE, 2017).

The molecules below were run on T1, FAK. Conditions: concentration: 1 μM,replicates: in singlicate; n = 1.
T1 construct: gene PTK2
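Note: KINOMEscan kinase panel screen.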

| SMILES | %Inh |
| --- | --- |
| COc1ccc(Nc2nccc(N3CCC(NC(=O)c4cccc(C#N)c4)C3)n2)cc1 (stereo not drawn) [GSK1379730] | 0% |
| C[C@@H](Oc1cc(-n2cnc3cc(-c4cnn(C)c4)ccc32)sc1C(N)=O)c1ccccc1Cl [GSK580432] | 0% |
| O=C(Nc1n[nH]c2cc(-c3ccco3)ccc12)C1CC1 [SB-737447] | 3% |
| COC(=O)Nc1nc2cc(Oc3ccc(NC(=O)Nc4cc(C(F)(F)F)ccc4Cl)cc3)ccc2[nH]1.Cl [GW697465] | 0% |
| Cc1cccc2c(-c3ccncc3)c(-c3ccc(F)cc3)nn12.Cl [GW461487] | 0% |
| O=c1[nH]cc(-c2ccc(O)cc2)c2sc(-c3ccncc3)cc12 [GSK1033723] | 0% |
| COc1cccc(CNC(=O)NC2CCN(c3ccnc(Nc4cc(OC)c(OC)c(OC)c4)n3)C2)c1 (stereo not drawn) [GSK1379765] | 0% |
| COc1cccc(OC)c1C(=O)Nc1cccc(-c2nn3ccccc3c2-c2ccnc(Nc3cccc(F)c3)n2)c1 [GSK361065] | 1% |
| CC(=O)Nc1nc2cnc(Nc3cc(NC(=O)c4cccc(CC(C)(C)C#N)c4)ccc3C)nc2s1 | 8% |
| CC(C)S(=O)(=O)N1CCN(Cc2ccc3c(c2)nc(NC(=O)c2ccsc2)n3C[C@H](O)c2ccccc2)CC1 [GW635815] | 29% |
| Cc1ccc(Nc2ccnc(Nc3ccc4c(c3)CS(=O)(=O)C4)n2)cc1O.Cl [GW579362] | 65% |
| Cc1nnc(-c2ccc3occ(-c4ccc(S(C)=O)cc4)c3n2)o1 (stereo not drawn) | 0% |
